Data on 40 compounds can be found in the supplement of paper PMC9262897, “Low-cost anti-mycobacterial drug discovery using engineered E. coli” (Nature Communications, 2022).

Each structure is given as a SMILES string. Where a name gives a salt, the structure may show the parent alone. ± gives the standard deviation of the averaged measurements.

This assay concerns E. coli TESEC Alr+ wild-type control. Nature of the assay: growth (OD600 after 10 h); higher = more growth (less inhibition). To be noted: compound 0.1 mM; raw OD600 reference: median of DMSO wells 0.49, cell-free background 0.052. The protocol: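 TESEC Mtb Alr E. coli (ΔaraC ΔtolC ΔentC Δalr ΔdadX, arabinose-inducible Mtb Alr) or the Alr+ wild-type control strain, grown in defined M9-fructose medium without D-alanine in 96-well plates with Prestwick library compounds at 0.1 mM and 1% DMSO. Low Alr induction is 0.1 µM arabinose and high induction is 10 mM arabinose.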
`CC(C)(Oc1ccc(C2CC2(Cl)Cl)cc1)C(=O)O` (stereo not given) [Ciprofibrate]: the growth came to 0.515 ± 0.079.
Then `Cc1nc(=O)c2cc(CN(C)c3ccc(C(=O)N[C@@H](CCC(=O)O)C(=O)O)s3)ccc2[nH]1` [Raltitrexed], with 0.606 ± 0.055; and `CCOC(=O)OC(C)OC(=O)[C@@H]1N2C(=O)[C@@H](NC(=O)[C@H](N)c3ccccc3)[C@H]2SC1(C)C` (stereo not given in full) [Bacampicillin hydrochloride], with 0.611 ± 0.013.
`CCN(CC)CCOC(=O)c1ccc(N)cc1` [Procaine hydrochloride] yielded a growth of 0.52 ± 0.05.
Compound `Clc1ccc(COC(Cn2ccnc2)c2ccc(Cl)cc2Cl)c(Cl)c1` (stereo not given) [Miconazole] registered a growth of 0.137 ± 0.03.
Regarding `Nc1c2ccccc2nc2ccccc12` [Aminacrine], the growth is 0.0507 ± 0.00067.
The figure for `COc1cc([C@@H]2c3cc4c(cc3[C@@H](O[C@@H]3O[C@@H]5CO[C@@H](C)O[C@H]5[C@H](O)[C@H]3O)[C@H]3COC(=O)[C@H]23)OCO4)cc(OC)c1O` [Etoposide] is 0.142 ± 0.0036; for `Cc1cccn2c(=O)c(-c3nnn[nH]3)cnc12` [Pemirolast potassium] it is 0.49 ± 0.067; for `CCCC(C(=O)OCCN(CC)CC)(c1ccccc1)c1ccccc1` [Proadifen hydrochloride] it is 0.0545 ± 0.001.
The figure for `NS(=O)(=O)Cc1noc2ccccc12` [Zonisamide] is 0.453 ± 0.018; for `C[C@@H]1NC(=O)NC1=O` [Methylhydantoin-5-(L)] it is 0.49 ± 0.056.
Then `CS(=O)(=O)c1ccc(C2=C(c3ccccc3)C(=O)OC2)cc1` [Rofecoxib], with 0.455 ± 0.041.
On to `O=P(O)(O)C(O)(Cc1cccnc1)P(=O)(O)O` [Risedronic acid monohydrate], for which the growth amounted to 0.608 ± 0.083.
The figure for `CN(C)CCC(c1ccc(Cl)cc1)c1ccccn1` (stereo not given) [Chlorpheniramine maleate] is 0.466 ± 0.037; for `CC(=O)N[C@@H](CS)C(=O)O` [Acetylcysteine] it is 0.475 ± 0.06.
Then `CCOc1ccc(Cc2nccc3cc(OCC)c(OCC)cc23)cc1OCC` [Ethaverine hydrochloride], with 0.377 ± 0.051; and `O=C(N[C@H](CO)[C@H](O)c1ccc([N+](=O)[O-])cc1)C(Cl)Cl` [Chloramphenicol], with 0.05047 ± 0.0005; and `CCC(C)(C)c1ccc(CC(C)CN2C[C@@H](C)O[C@@H](C)C2)cc1` (stereo not given in full) [Amorolfine hydrochloride], with 0.0891 ± 0.0055.
Then `COc1cccc2c1C(=O)c1c(O)c3c(c(O)c1C2=O)C[C@@](O)(C(=O)CO)C[C@@H]3O[C@H]1C[C@H](N)[C@H](O)[C@H](C)O1` [Doxorubicin hydrochloride], with 0.05757 ± 0.00055; and `CC(=O)O[C@]1(C(C)=O)CC[C@H]2[C@@H]3C=C(Cl)C4=CC(=O)[C@@H]5C[C@@H]5[C@]4(C)[C@H]3CC[C@@]21C` [Cyproterone acetate], with 0.355 ± 0.17.
Consider `C[C@]12CC[C@@H]3c4ccc(O)cc4CC[C@H]3[C@@H]1C[C@@H](O)[C@@H]2O` [Estriol], for which the growth came out at 0.474 ± 0.021.
The figure for `O=C(c1ccccc1)c1ccc2n1CCC2C(=O)O` (stereo not given) [Ketorolac tromethamine] is 0.531 ± 0.076; for `Cc1cccc(C)c1NC(=O)CN1CCN(CCCC(c2ccc(F)cc2)c2ccc(F)cc2)CC1` [Lidoflazine] it is 0.563 ± 0.013.
For `COC(=O)Nc1nc2cc([S+]([O-])c3ccccc3)ccc2[nH]1` (stereo not given) [Oxfendazol], the growth was 0.634 ± 0.024.
Then `Cc1ccnc(NS(=O)(=O)c2ccc(N)cc2)n1` [Sulfamerazine], with 0.515 ± 0.075; and `CC(=O)Oc1ccccc1C(=O)Oc1ccccc1C(=O)O` [Acetylsalicylsalicylic acid], with 0.449 ± 0.04.
The figure for `N[C@@H]1CONC1=O` [D-cycloserine] is 0.399 ± 0.14.
The figure for `Nc1nc(NC2CC2)c2ncn([C@H]3C=C[C@@H](CO)C3)c2n1` [Abacavir Sulfate] is 0.612 ± 0.095; for `CC1(C)O[C@@H]2C[C@H]3[C@@H]4C[C@H](F)C5=CC(=O)C=C[C@]5(C)[C@@]4(F)[C@@H](O)C[C@]3(C)[C@]2(C(=O)CO)O1` [Fluocinolone acetonide] it is 0.591 ± 0.015.
As to `CC(=O)[C@@]12O[C@](C)(c3ccccc3)O[C@@H]1C[C@H]1[C@@H]3CCC4=CC(=O)CC[C@]4(C)[C@H]3CC[C@@]12C` [Algestone acetophenide], the growth was determined as 0.381 ± 0.016.
Take `CN1CCC(OC(c2ccccc2)c2ccccc2)CC1` [Diphenylpyraline hydrochloride]: the growth was determined as 0.47 ± 0.021.
In turn, `CCCNCC(O)COc1ccccc1C(=O)CCc1ccccc1` (stereo not given) [Propafenone hydrochloride] returned a growth of 0.452 ± 0.022.
The figure for `Oc1ccc(OCc2ccccc2)cc1` [Monobenzone] is 0.477 ± 0.012; for `C=CC[N@@+]12CC[C@@]34c5ccccc5N5/C=C6/[C@H]7C[C@H]8[C@@]9(CC[N@@+]8(CC=C)C/C7=C/CO)c7ccccc7N(/C=C(/[C@@H](C[C@@H]31)/C(=C\CO)C2)[C@H]54)[C@@H]69` [Alcuronium chloride] it is 0.456 ± 0.037; for `N[C@@H](Cc1ccc(O)c(O)c1)C(=O)O` [Levodopa] it is 0.489 ± 0.052.
The figure for `COC(=O)[C@@H]1[C@H]2C[C@H]3c4[nH]c5ccccc5c4CCN3C[C@@H]2CC[C@@H]1O` [Yohimbine hydrochloride] is 0.525 ± 0.13; for `CC(C)NCC(O)COc1ccc(COCCOC(C)C)cc1` (stereo not given) [Bisoprolol fumarate] it is 0.448 ± 0.022.
The figure for `Clc1ccc(CSC(Cn2ccnc2)c2ccc(Cl)cc2Cl)cc1` (stereo not given) [Sulconazole nitrate] is 0.0607 ± 0.0028; for `Cc1cc(C(C)(C)C)c(O)c(C)c1CC1=NCCN1` [Oxymetazoline hydrochloride] it is 0.514 ± 0.062; for `CC(C)(C)CC(C)(C)c1ccc(OCOCCOCCO)c(Cc2cc(C(C)(C)CC(C)(C)C)cc(Cc3cc(C(C)(C)CC(C)(C)C)ccc3OCOCCOCCO)c2OCOCCOCCO)c1` [Tyloxapol] it is 0.4593 ± 0.0043.
